# Source: PubChem BioAssay AID651965 (National Center for Advancing Translational Sciences (NCATS), 2013)
# Out of some 340,000 compounds screened, about 6,400 (1.9%) were called active. About 4% were inconclusive and are not listed. Calls follow the shape of the dose curve; as a rule, active = well fitted falling curve with a large enough effect; inconclusive = small, poorly fitted or top-dose-only effect; inactive = no such curve, though single readings can be large or run the other way. What follows is part of a selection rich in actives, with near analogues and random picks from the rest. Entries that show only a call come without a potency.
# Biological target: ATP-dependent Clp protease proteolytic subunit (Bacillus subtilis (strain 168)) (UniProt P80244)
# Sequence (P80244 whole entry, looked up): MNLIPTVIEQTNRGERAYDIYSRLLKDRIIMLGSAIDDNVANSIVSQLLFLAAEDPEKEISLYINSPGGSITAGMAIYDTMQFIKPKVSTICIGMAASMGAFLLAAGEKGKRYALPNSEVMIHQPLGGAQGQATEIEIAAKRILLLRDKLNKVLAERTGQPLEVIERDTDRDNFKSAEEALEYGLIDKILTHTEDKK
# Experiment: qHTS Assay for Activators of ClpP; also: the source files actives as falling curves though it sought activators and does not explain the sign; nearly all actives have a fitted effect of over 65% in size
# Settings: purified B. subtilis ClpP, FRET peptide cleavage, 20 min; series mostly up to 57.5 µM
# How it was run: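 ClpP 10 microg/mL final, pH 8 Tris/KCl buffer with BSA, glycerol, Tween-20; compound pinned in; FRET-FV substrate; RT 20 min; Ex320/Em430; ΔFRET vs ADEP 5.8 microM, DMSO, no enzyme.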
# Potency is read from the fitted curve at half-maximal effect.
row,Structure (SMILES),Potency
1,CN1C(=O)c2ccc(NC(=O)C3CCCCC3)cc2C1=O,31.6 µM (active)
2,CCCC(=O)Nc1cc(OCC)c(NC(=O)NC2CCCCC2)cc1OCC,inactive
3,Cn1c(=O)c2c(n3c4ccccc4nc13)NC(=O)CC2c1cccc(Cl)c1 (stereo not given),inactive
4,CCCc1nc2c3ccccc3ccn2c1Cc1ccccc1C(F)(F)F,inactive
5,CNC(=O)/C(=C\C=C\c1ccccc1)NC(=O)c1ccc([N+](=O)[O-])cc1,inactive
6,Cc1ccc(C2CCN(C(=S)Nc3cccc(Cl)c3)C2)cc1 (stereo not given),inactive
7,CC(C)CCN(C(=O)Nc1ccc(Cl)c(Cl)c1)C(C)c1cccs1 (stereo not given),inactive
8,CCc1nc2ccc(C(=O)N3CCN(c4cc(Cl)ccc4C)CC3)cc2nc1CC,inactive
9,Cc1nc2c(OCC(=O)C(C)(C)C)cccn2c1N(C)Cc1cccs1,inactive
10,O=C(Nc1ccc2nc(SCC(=O)N3CCCc4ccccc43)sc2c1)c1ccc(Cl)cc1,10 µM (active)
11,O=[N+]([O-])c1cc(C(F)(F)F)ccc1NN=C1CCCC1,31.6 µM (active)
12,O=C(OCC(=O)N1CCN(C(=O)c2ccco2)CC1)c1ccc(Cl)c(Cl)c1,inactive
13,CCN1C(=O)[C@H]2[C@@H](c3ccc(C(F)(F)F)cc3)N[C@]3(CCCN(Cc4ccc(Br)cc4)C3=O)[C@H]2C1=O,inactive
14,Cc1ccc(S(=O)(=O)N2[C@@H](Cc3ccccc3)CO[C@H]2CC(=O)OCc2ccccc2)cc1,inactive
15,C[C@@H]1CC2=C(C(=O)OC(C)(C)O2)[C@@H](C2CC2)O1,inactive
16,CC(C)c1cc(C(=O)N(C)C2CCCN(Cc3ccccc3F)C2)n(C)n1 (stereo not given),inactive
17,Cc1ccc(NC(=O)c2ccco2)cc1,inactive
18,Cc1c(C)n(Cc2ccc(Cl)cc2)c2ccc(C(=O)NCCc3ccc(S(N)(=O)=O)cc3)cc12,14.1 µM (active)
19,CCOc1ccc(NC(=O)CSc2nnc3c(n2)[nH]c2ccc(S(=O)(=O)N4CCOCC4)cc23)cc1,inactive
20,COc1ccc(Cl)cc1NC(=O)CNc1ccccc1F,inactive
21,COc1ccc2[nH]c3c(=O)n(Cc4ccco4)cnc3c2c1,25.1 µM (active)
22,COC(=O)[C@]12CCCCC=C1N(Cc1ccc(Cl)cc1Cl)C(=O)[C@H](CC(=O)NCc1cccc3ccccc13)C2,inactive
23,Cc1ccnc(NC(=O)c2ccoc2C)c1,inactive
24,COc1ccc(C2=Nc3ccccc3NC(=O)C2N(C(=O)c2cc3ccccc3[nH]2)c2ccccc2)cc1 (stereo not given),inactive
25,COC(=O)C[C@@H]1C=C[C@@H](NC(=O)c2cccnc2)[C@@H](CO)O1,inactive
26,Cc1nc2cccnc2nc1C,inactive
27,CCOC(=O)c1cc(C(C)C)sc1NC(=O)COC(=O)c1nccnc1N,20 µM (active)
28,O=C(COc1ccccc1Cl)Nc1ccc2nc(SCC(=O)N3CCCC3)sc2c1,inactive

row,Structure (SMILES),Potency
1,CCc1ccc(OCCCn2c(CCCNC(=O)C3CCCCC3)nc3ccccc32)cc1,inactive
2,CCOC(=O)C1(C)CCCN(C(=O)c2cccc(Cl)c2)C1 (stereo not given),inactive
3,Cc1cc(C)cc(OCC(=O)NNC(=O)c2cc3ccccc3oc2=O)c1,inactive
4,Oc1ccc(Br)cc1C1C=C(c2ccc3c(c2)OCO3)NC(c2ccc(Cl)cc2)N1 (stereo not given),inactive
5,CCOC(=O)[C@]12CCCC=C1N(Cc1ccc(Cl)cc1Cl)C(=O)[C@H](CC(=O)N1CCCCC1)C2,inactive
6,CCOC(=O)c1cc(C)nc(S(C)(=O)=O)c1C#N,inactive
7,OCCc1ccc(NCCc2ccco2)cc1,inactive
8,CCc1nc2ccc(C(=O)N3CCC(O)(Cc4ccccc4)CC3)cn2c1N(C)C(=O)Cc1ccccc1,inactive
9,CCc1nc2c(OCc3ccc(Cl)cc3Cl)cccn2c1N(C)C(=O)C(C)C,inactive
10,CC(C)(C)OC(=O)c1c(N)n(CCCN2CCCC2=O)c2nc3ccccc3nc12,inactive
11,COc1ccc(CCNC(=O)c2ccc3c(c2)sc2nc(-c4ccc(C)cc4)cn23)cc1OC,3.16 µM (active)
12,O=C(c1ccc(CSc2ccccc2)cc1)N1CCCCCC1,inactive
13,Cc1cccc(CN2CCN(C3CN(Cc4cn(Cc5ccccc5F)nn4)S(=O)(=O)C3)CC2)c1 (stereo not given),inactive
14,CCN(CCCNC(=O)c1cc2c(=O)n(CC)c3ccccc3c2s1)Cc1ccccc1,3.55 µM (active)
15,Cc1cc(C)c2cc(C#N)c(N3CCNCC3)nc2c1,inactive
16,O=C(NCc1cccnc1)c1cn(-c2ccccc2)nc1-c1cccs1,inactive
17,Cc1cc2cc3n(c2nn1)N=C(Cl)CC3,inactive
18,O=C(c1cncc(Br)c1)N1CCN(c2ccc([N+](=O)[O-])cc2)CC1,28.2 µM (active)
19,COCCNC(=O)CSc1nc(-c2ccccc2)[nH]c1-c1ccc(C)cc1,31.6 µM (active)
20,O=C(Nc1ccc(Cl)cc1)c1cnn2c1NC(=C1CC1)C=C2C(F)F,inactive
21,Cc1ccccc1S(=O)(=O)NC(=O)C1(C)CCN1C(=O)C1(c2ccccc2)CCCC1 (stereo not given),inactive
22,CCOc1ccc2[nH]c(=S)sc2c1,inactive
23,O=C(CC[C@H]1O[C@@H](n2ccc(=O)[nH]c2=O)[C@H](O)[C@@H]1O)N[C@H](Cc1ccccc1)C(=O)NCc1ccco1,inactive
24,CCC(C)Nc1oc(-c2ccc(COc3ccc(Cl)cc3)o2)nc1C#N (stereo not given),28.2 µM (active)
25,CCCCCCN1CCN(C2CN(Cc3cn(Cc4ccc(F)cc4)nn3)S(=O)(=O)C2)CC1 (stereo not given),inactive
26,CCc1ccc(C2C(C(=O)Nc3ccccc3)=C(C)Nc3c(C(=O)Nc4ccc(C)cc4)cnn32)cc1 (stereo not given),31.6 µM (active)
27,COc1cccc(C(=O)Nc2ccc3oc(-c4ccc5ccccc5c4)nc3c2)c1,inactive
